We go through five molecules from PubChem BioAssay.

Experiment [1] has as its system Human papillomavirus type 1a protein E7 (residues 44-93). Put plainly: small molecules binding HPV E7 44-93 – biochemical, small-molecule microarray, residues 44-93, 635 nm fluorescence, primary screen (AID 1108).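 Note: E7 fragment applied at 1 µg/mL in TBST for 1 h at 4 C; score combines spot fluorescence with its signal to noise ratio.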 Particulars: fluorescence 635 nm, higher = more signal.
Experiment [2] in a line: hepatitis C replication reporter changes, two-sided – Huh7 cells, luciferase reporter, HCV replication inhibitor project, primary screen (AID 1109).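 Note: huh7 hepatoma cells harbouring a luciferase neomycin HCV replicon reporter; luciferase luminescence as measure of HCV replicon replication; test concentration not given here.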 The conditions noted are these: Huh7 HCV replicon luciferase reporter, 48 h; higher = more signal. On the technique in general: Reporter assays use an easily measured gene product as a stand-in for the process of interest.
Experiment [3] concerns the target Left-right determination factor 2 (Homo sapiens) (UniProt O00292). The experiment is described as follows: small molecules binding LEFTY2 protein – biochemical, small-molecule microarray, 635 nm fluorescence scan, primary screen (AID 1110). The conditions noted are these: higher = more signal.
The target of experiment [4] is Calmodulin-1 (Homo sapiens) (UniProt P0DP23). The experiment is described as follows: small molecules binding calmodulin-1 with EGTA – biochemical, small-molecule microarray, Cy5-labelled CALM1, profiling panel (AID 1111).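 Note: labelled calmodulin applied in Tris saline Tween buffer holding calcium plus EGTA and DTT.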 Particulars: Cy5-CALM1 binding fluorescence, higher = more signal.
Experiment [5] shares this target. Put plainly: small molecules binding Ca-loaded calmodulin-1 – biochemical, small-molecule microarray, Cy5-labelled CALM1, plus calcium, artefact control for SMM control-protein annotation, profiling panel (AID 1112).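 Note: score merges spot fluorescence with signal to noise from triplicate slides.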 The conditions noted are these: Cy5-CALM1 binding fluorescence, higher = more signal.
Experiment [6] can be described thus: probe aWnt5a binding to arrayed compounds – biochemical, biotinylated probe, 635/667 nm fluorescence, primary screen (AID 1113).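 Note: score merges 667 nm fluorescence intensity with signal-to-noise per printed feature.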 Particulars: small-molecule microarray, higher = more signal.
The nature of experiment [7]: probe aShh binding to arrayed compounds – biochemical, biotinylated probe, 635/667 nm fluorescence, primary screen (AID 1114).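 Note: probe is biotin-labelled aShh protein from a stem cell growth factor screen; measures binding of labelled protein to compounds printed on the slide; score merges feature fluorescence at 667 nm with signal-to-noise.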 Particulars: small-molecule microarray, higher = more signal.
The nature of experiment [8]: probe aNog binding to arrayed compounds – biochemical, biotinylated probe, 635/667 nm fluorescence, primary screen (AID 1115).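 Note: probe is biotinylated aNog protein used at 0.15 µg/mL for 1 h at 4 C; z-score combines 667 nm fluorescence of each spot with its signal to noise.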 Particulars: small-molecule microarray, higher = more signal.
The target of experiment [9] is Torsin-1A-interacting protein 1 (Homo sapiens) (UniProt Q5JTV8). The experiment is described as follows: compound microarray binding of lysate hLAP1 – cell lysate, small-molecule microarray, COS7 lysate, 635/667 nm fluorescence, primary screen (AID 1116). The conditions noted are these: 635 nm fluorescence, higher = more signal.
Experiment [10] has as its target Alpha-bungarotoxin (Bungarus multicinctus) (UniProt P60615). Put plainly: compounds binding labelled alpha-BTX control protein – biochemical, small-molecule microarray, Alexa647 label, 635/667 nm fluorescence, artefact control for SMM control protein annotation, profiling panel (AID 1117). The conditions noted are these: alpha-BTX-A647 binding fluorescence, higher = more signal.

For another experiment, the target named is Albumin (Bos taurus) (UniProt P02769). The experiment is described as follows: compounds binding labelled BSA control protein – biochemical, small-molecule microarray, Alexa647 label, 635/667 nm fluorescence, artefact control for SMM control protein annotation, profiling panel (AID 1118).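 Note: score merges 667 nm emission intensity and signal-to-noise per printed compound spot.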 The conditions noted are these: BSA-A647 binding, fluorescence 635 nm, higher = more signal.

Experiment [11] in a line: probe aXIP binding to arrayed compounds – biochemical, NeuroSMM set, 635/667 nm fluorescence, primary screen (AID 1119).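 Note: probe is the protein aXip251-270 applied at 1 µg/mL to compound-printed slides; binding of probe to printed compounds measured as 667 nm fluorescence plus signal to noise.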 The conditions noted are these: small-molecule microarray, higher = more signal, called active from +8 up or from −8 down.
Experiment [12] in a line: probe aNOTCH3 binding on compound microarray – biochemical, small-molecule microarray, 635/667 nm fluorescence, primary screen (AID 1120).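 Note: probe is a biotin-tagged antibody raised against NOTCH3 rather than NOTCH3 protein; score merges spot fluorescence near 667 nm with spot signal to noise.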 Particulars: higher = more signal.
Experiment [13] in a line: probe aNOTCH2 binding on compound microarray – biochemical, small-molecule microarray, 635/667 nm fluorescence, primary screen (AID 1121).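 Note: score merges feature fluorescence read at 667 nm with its signal to noise.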 The conditions noted are these: higher = more signal.
The target of experiment [14] is Carbonic anhydrase 2 (Homo sapiens) (UniProt P00918). Put plainly: compounds binding carbonic anhydrase 2 – biochemical, small-molecule microarray, Alexa647-labelled CAII, profiling panel (AID 1122). Particulars: CAII-A647 binding fluorescence, higher = more signal.
Experiment [15] can be described thus: COS7 lysate on small-molecule microarray, probe aHis, 635 nm (AID 1123).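 Note: z-score combines 667nm fluorescence intensity with signal-to-noise per printed compound spot.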 Particulars: COS7 cell lysate, fluorescence, higher = more signal.
Experiment [16] in a line: probe aLAP1 signal on lysate-treated microarray – cell lysate, small-molecule microarray, COS7 lysate, primary screen (AID 1124).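 Note: lysate comes from COS7 cells expressing LAP1 and is applied at 0.3 µg/mL; score merges spot fluorescence near 667 nm with signal-to-noise over triplicate slides.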 The conditions noted are these: probe aLAP1, fluorescence, higher = more signal.
For another experiment, the system named is Sam68 (KHDRBS1). Put plainly: compounds binding KHDRBS1 protein – biochemical, small-molecule microarray, 635 nm fluorescence, primary screen (AID 1125).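 Note: score merges 667 nm channel intensity with signal to noise over triplicate slides.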 Particulars: higher = more signal.
Experiment [17] concerns Chordin-like protein 2 (CHRDL2). Put plainly: compounds binding chordin-like 2 – biochemical, small-molecule microarray, 635 nm fluorescence, primary screen (AID 1126).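 Note: printed compound slides probed with Chrdl2 protein at 4 µg/mL for 1 h at 4 C; score merges 667 nm emission intensity with signal to noise over three replicate slides.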 Particulars: fluorescence 635 nm, higher = more signal.
Experiment [18] concerns the target Concanavalin-A (Canavalia ensiformis) (UniProt P02866). The experiment is described as follows: compounds binding concanavalin A lectin – biochemical, small-molecule microarray, Alexa647 label, 635 nm, artefact control for SMM control protein annotation, primary screen (AID 1127).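 Note: z combines 667 nm emission intensity with signal-to-noise across three replicate slides.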 The conditions noted are these: ConA-A647 binding fluorescence, higher = more signal.

The source made the active and inactive calls.

Left-right determination factor 2 (Homo sapiens), sequence (O00292 whole entry, looked up): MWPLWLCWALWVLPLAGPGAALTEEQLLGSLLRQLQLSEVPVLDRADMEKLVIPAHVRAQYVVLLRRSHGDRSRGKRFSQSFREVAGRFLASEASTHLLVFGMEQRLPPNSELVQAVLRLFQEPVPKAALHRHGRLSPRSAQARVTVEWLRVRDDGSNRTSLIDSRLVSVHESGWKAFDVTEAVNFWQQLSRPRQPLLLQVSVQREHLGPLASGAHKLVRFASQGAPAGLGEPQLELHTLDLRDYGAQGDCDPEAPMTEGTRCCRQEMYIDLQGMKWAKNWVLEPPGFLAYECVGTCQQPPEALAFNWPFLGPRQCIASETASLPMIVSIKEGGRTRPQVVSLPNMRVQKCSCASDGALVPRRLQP
Albumin (Bos taurus), sequence (P02769 whole entry, looked up): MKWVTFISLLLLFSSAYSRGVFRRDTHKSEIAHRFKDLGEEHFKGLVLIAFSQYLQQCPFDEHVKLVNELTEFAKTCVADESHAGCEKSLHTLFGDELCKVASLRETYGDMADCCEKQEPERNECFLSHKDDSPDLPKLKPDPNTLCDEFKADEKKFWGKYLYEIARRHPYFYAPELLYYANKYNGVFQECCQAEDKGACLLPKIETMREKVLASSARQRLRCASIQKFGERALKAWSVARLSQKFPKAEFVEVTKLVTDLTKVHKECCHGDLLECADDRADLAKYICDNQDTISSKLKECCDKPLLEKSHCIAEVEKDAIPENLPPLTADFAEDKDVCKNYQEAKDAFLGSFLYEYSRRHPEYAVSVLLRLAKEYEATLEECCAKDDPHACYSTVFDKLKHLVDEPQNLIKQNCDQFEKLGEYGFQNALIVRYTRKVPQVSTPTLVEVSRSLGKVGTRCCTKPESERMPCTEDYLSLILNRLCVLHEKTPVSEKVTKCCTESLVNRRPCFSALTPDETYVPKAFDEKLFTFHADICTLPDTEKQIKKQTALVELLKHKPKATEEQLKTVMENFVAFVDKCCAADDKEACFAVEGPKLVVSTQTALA
Torsin-1A-interacting protein 1 (Homo sapiens), sequence (Q5JTV8 whole entry, looked up): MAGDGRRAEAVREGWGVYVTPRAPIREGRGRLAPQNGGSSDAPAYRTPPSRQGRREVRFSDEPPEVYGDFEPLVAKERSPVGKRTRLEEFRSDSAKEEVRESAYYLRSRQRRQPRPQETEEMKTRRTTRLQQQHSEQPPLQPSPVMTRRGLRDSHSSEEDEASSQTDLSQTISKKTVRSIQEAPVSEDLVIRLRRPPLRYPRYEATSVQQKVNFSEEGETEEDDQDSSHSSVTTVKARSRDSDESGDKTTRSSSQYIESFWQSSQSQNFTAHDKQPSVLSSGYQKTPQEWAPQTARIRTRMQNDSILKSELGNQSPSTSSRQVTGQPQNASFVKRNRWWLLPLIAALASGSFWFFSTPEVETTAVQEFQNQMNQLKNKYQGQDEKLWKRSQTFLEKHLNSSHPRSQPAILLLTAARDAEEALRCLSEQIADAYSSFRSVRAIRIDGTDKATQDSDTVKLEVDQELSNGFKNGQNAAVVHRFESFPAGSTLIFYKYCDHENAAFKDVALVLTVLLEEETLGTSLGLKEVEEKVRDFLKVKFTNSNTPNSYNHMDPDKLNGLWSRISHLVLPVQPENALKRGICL
Concanavalin-A (Canavalia ensiformis), sequence (P02866 whole entry, looked up): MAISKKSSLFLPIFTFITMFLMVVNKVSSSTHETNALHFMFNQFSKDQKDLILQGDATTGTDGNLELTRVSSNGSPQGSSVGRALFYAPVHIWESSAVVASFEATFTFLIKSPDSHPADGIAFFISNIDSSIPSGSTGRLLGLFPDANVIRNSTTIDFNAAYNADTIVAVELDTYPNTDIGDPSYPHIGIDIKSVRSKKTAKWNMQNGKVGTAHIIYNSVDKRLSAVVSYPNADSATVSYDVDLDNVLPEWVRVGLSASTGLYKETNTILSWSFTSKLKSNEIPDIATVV
Alpha-bungarotoxin (Bungarus multicinctus), sequence (P60615 whole entry, looked up): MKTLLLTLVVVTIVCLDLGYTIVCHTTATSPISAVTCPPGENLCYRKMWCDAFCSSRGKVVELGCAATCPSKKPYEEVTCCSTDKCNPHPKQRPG

Turning to `O=C1O[C@H](c2ccccc2)[C@H](c2ccccc2)N2[C@H]1[C@@H](C(=O)N1CCN(c3ncccn3)CC1)[C@]1(C(=O)Nc3ccccc31)[C@H]2c1ccc(OCCO)cc1`, the composite z-score in [1] was 1.42; in [3] it was 0.609; in experiment [4], -0.316; in [5], -0.802; in experiment [6], -0.0286; in experiment [7], -0.0578. The composite z-score in [8] was -0.0464; in experiment [9] it was 0.75; in [10], 0.4; with Albumin (Bos taurus) it was 0.204; in experiment [12] it was 0.183; in experiment [13], -0.0986. The composite z-score in [14] stood at 0.301; in experiment [15], 1.75; in experiment [16], 0.151; in the experiment on Sam68 (KHDRBS1), 1.3; in experiment [17], 0.602; in experiment [18], 0.536. Besides, the z-score in [2] was -1.67. In addition, in experiment [11], the composite Z-score is -0.317 (inactive).

Turning to `CCOC(=O)C1=CCC(c2ccc([N+](=O)[O-])cc2)N(S(=O)(=O)c2ccc(C)cc2)C1` (stereo not given), the composite z-score is 1.08 in experiment [1]; -0.087 in experiment [3]; 0.279 in experiment [4]; 0.548 in experiment [5]; -0.0644 in experiment [6]; 0.138 in [7]. Also, the composite z-score in experiment [8] is 0.61; in [9] it was 0.304; in [10] it was 0.159; with Albumin (Bos taurus) it was 0.261; in [12] it was 0.0351; in experiment [13], -0.0439. The composite z-score in experiment [14] is 0.408; in experiment [15], 1.12; in experiment [16], 0.279; in the experiment with Sam68 (KHDRBS1) it was 0.377; in experiment [17] it was -0.0439; in experiment [18], 0.666. Moreover, the z-score in [2] is -2.35. Further, in [11], the composite Z-score is 0.448 (inactive).

`C=CCNC(=O)[C@@H]1[C@H]2C(=O)O[C@H](c3ccccc3)[C@H](c3ccccc3)N2[C@H](c2ccccc2OCCO)[C@@]12C(=O)Nc1ccc(C#CC3=CCCCC3)cc12`: the composite z-score was 1.41 in [1]; 0.604 in experiment [3]; 1.09 in [4]; 0.17 in [5]; -0.0523 in experiment [6]; 0.0611 in [7]. The composite z-score in experiment [8] was -0.278; in experiment [9], 0.668; in [10], 1.24; with Albumin (Bos taurus), 0.482; in experiment [12], 0.0105; in [13] it was -0.0907. Further, the composite z-score in [14] is 0.271; in [15] it was 2.18; in experiment [16], 0.536; with Sam68 (KHDRBS1), 1.3; in [17] it was 0.436; in [18] it was 0.99. For the same molecule, in experiment [2], the z-score was -3.27. For the same molecule, the composite Z-score in [11] was -0.224 (inactive).

Take `O=C1O[C@@H](c2ccccc2)[C@@H](c2ccccc2)N2[C@@H](c3ccc(O)cc3)[C@]3(C(=O)Nc4ccc(C#CC5=CCCCC5)cc43)[C@@H](C(=O)O)[C@H]12`: the composite z-score is 0.2 in [1]; 0.0765 in experiment [3]; 2.02 in [4]; 0.999 in experiment [5]; -0.0077 in experiment [6]; 0.123 in experiment [7]. Also, the composite z-score in experiment [8] is 0.413; in experiment [9] it was 1.55; in experiment [10] it was 1.17; with Albumin (Bos taurus) it was 0.885; in [12], 0.139; in [13], 0.0685. Moreover, the composite z-score is 0.715 in experiment [14]; 1.86 in [15]; 0.788 in [16]; 1.32 with Sam68 (KHDRBS1); -0.194 in experiment [17]; 0.9 in experiment [18]. Besides, the z-score in experiment [2] was determined as 0.0664. In addition, the composite Z-score in experiment [11] was 0.341 (inactive).

For the molecule `Cc1ccccc1C(O)C1C=CC2C(=O)N(C)C(=O)C2N1Nc1ccccc1` (stereo not given), the composite z-score is 0.633 in experiment [1]; 0.103 in experiment [3]; 2.3 in [4]; 1.06 in experiment [5]; 0.111 in experiment [6]; -0.0289 in [7]. Moreover, the composite z-score in experiment [8] is 1.07; in experiment [9], 1.91; in experiment [10] it was 1.08; with Albumin (Bos taurus), 1; in experiment [12], 0.0674; in experiment [13], -0.0168. Besides, the composite z-score was 0.821 in experiment [14]; 2.05 in experiment [15]; 0.415 in [16]; 1.23 in the experiment with Sam68 (KHDRBS1); -0.345 in experiment [17]; 1.15 in experiment [18]. In addition, the z-score in experiment [2] is -0.712. Also, in experiment [11], the composite Z-score was 0.0032 (inactive).
